# Screens from PubChem BioAssay.
# TRHR enhancer-1 – qHTS for Small Molecule Agonists and Allosteric Enhancers of Human TRH Receptor: Primary Screen for Enhancers; Thyrotropin-releasing hormone receptor (Homo sapiens), P34981; TRHR cells, fluo-8 calcium fluorescence, EC20 TRH enhancement; enhancement, % at 2 µM; hit rate 0.66% among 360,000; in the data active = enhancement above about 30%
# Target sequence (P34981 whole entry, looked up): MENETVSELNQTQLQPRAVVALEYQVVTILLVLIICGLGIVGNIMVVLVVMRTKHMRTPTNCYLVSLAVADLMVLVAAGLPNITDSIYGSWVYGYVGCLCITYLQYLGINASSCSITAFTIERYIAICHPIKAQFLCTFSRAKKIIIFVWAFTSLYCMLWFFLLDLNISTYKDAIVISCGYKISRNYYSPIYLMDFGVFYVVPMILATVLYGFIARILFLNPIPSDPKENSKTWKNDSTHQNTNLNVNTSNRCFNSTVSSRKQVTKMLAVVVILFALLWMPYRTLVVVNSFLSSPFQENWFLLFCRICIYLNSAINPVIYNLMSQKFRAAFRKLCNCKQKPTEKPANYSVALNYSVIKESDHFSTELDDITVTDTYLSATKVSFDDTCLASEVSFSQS
#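 TRHR-expressing cells loaded with fluo-8 calcium dye were read kinetically (ex 480/em 530) during compound addition, then stimulated with an EC20 of TRH (10 nM final). Enhancement of the Gq-mediated intracellular calcium response was scored.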
# TRHR agonist-1 – qHTS for Small Molecule Agonists and Allosteric Enhancers of Human TRH Receptor: Primary Screen for Agonists. Thyrotropin-releasing hormone receptor (Homo sapiens), P34981. hit rate 0.18% among 360,000. activation, % at 2 µM. TRHR cells, calcium flux fluo-8, FDSS agonist mode; in the data active = activation above about 30%
#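 In this calcium-flux screen, cells bearing human TRHR are dye-loaded with fluo-8, baselined for 10 cycles, then exposed to library compounds; positive kinetic calcium responses during the agonist phase mark hits, with TRH as control.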
# TRPML1 ag – qHTS for Agonists of the Human Mucolipin Transient Receptor Potential 1 (TRPML1); Mucolipin-1 (Homo sapiens), Q9GZU1; TRPML1-expressing cells, Ca2+ dye fluorescence, FDSS; activation, % (concentration not given with the values); hit rate 0.12% among 410,000; AID 624414, 2012; in the data active = activation above about 50%; inconclusive = mostly about 30% to 49%
#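 Calcium fluorescence on an FDSS kinetic reader gave the read-out. Tet-induced TRPML1-DL cells were plated overnight, dye-loaded (Ca8 with quencher, 45-90 min, room temperature, dark), then read 110 s after compound addition, and again 110 s after 4uM final 54-4 (EC80).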
# TRPV1 PAM – HTS Assay for Compounds that Act as Potentiators of the Vanilloid Receptor 1 | Transient receptor potential cation channel subfamily V member 1 (Homo sapiens), Q8NER1 | TRPV1-expressing cells, Fluo-8 calcium influx, capsaicin EC20 potentiation | potentiation, % at 8.33 µM | hit rate 0.02% among 320,000 | AID 540277, 2011; in the data active = potentiation above about 80%; inconclusive = between about 30% and that limit
#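 Cells expressing TRPV1 were dye-loaded with Fluo-8 and read kinetically: 10 s baseline, 3 min after compound (agonist portion), then 2 min after EC20 capsaicin (allosteric enhancer portion). Calcium-bound dye fluorescence at 480/520 nm.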
# TRPV1 agonist – HTS Assay for Compounds that Act as Agonists of the Vanilloid Receptor 1; TRPV1-expressing cells, Fluo-8 calcium influx, agonist mode; activation, % at 8.33 µM; hit rate 0.19% among 320,000; AID 540275, 2011; in the data active = activation above about 80%; inconclusive = between about 30% and that limit
#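 Cells expressing TRPV1 were dye-loaded with Fluo-8 and read kinetically: 10 s baseline, 3 min after compound (agonist portion), then 2 min after EC20 capsaicin (allosteric enhancer portion). Calcium-bound dye fluorescence at 480/520 nm.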
# TRPML1 inh – qHTS for Inhibitors of the Human Mucolipin Transient Receptor Potential 1 (TRPML1). activity change, negative = inhibition, % (no concentration beside the values). hit rate 0.02% among 390,000. AID 624415, 2012. TRPML1-inducible cells, Ca2+ dye fluorescence, FDSS; hits give low values; inhibition of EC80 agonist-evoked calcium signal; in the data active = activity change below about -50%; inconclusive = between about -30% and that limit;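 note: stimulus is agonist 54-4 at its EC80 concentration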
#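 Calcium fluorescence in TRPML1-DL cells induced overnight with Tet: a 110 s read after compound pin addition, then a 110 s antagonist read after challenge with 54-4 at 4 uM final (EC80).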
# TRHR enhancer-2 – qHTS for Small Molecule Agonists and Allosteric Enhancers of Human TRH Receptor: Confirmation Screen for Enhancers | TRH receptor cell assay, enhancer confirmation qHTS | AID 493076, 2011 | shares compounds with TRHR enhancer-1 | 970 tested, under 10 active | activity change, negative = inhibition, % at 46.1 µM;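 note: compound effect scored on response to added TRH at EC20 of 10 nM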
# TRHR agonist-2 – qHTS for Small Molecule Agonists and Allosteric Enhancers of Human TRH Receptor: Confirmation Screen for Agonists. shares compounds with TRHR enhancer-1. TRHR-expressing cells, agonist activation read-out. Potency, µM (highest dose often 46.1 µM), actives largely listed as activators. hit rate 8% among 970; note: nearly all actives have a fitted effect of over 75% in size
# Hits are given with their value; . = inactive; ? = inconclusive; / = no result shown. Only some compounds are listed: those with a hit (about 0.99% of all), similar ones and a draw of the others. Unless noted, calls come from the whole dose curve; as a rule, active = well fitted curve in the direction sought with a large enough effect; inconclusive = small, poorly fitted or top-dose-only effect, or another doubt; inactive = no such curve, though single readings can be large; an effect the other way counts as inactive or inconclusive.
SMILES,TRHR enhancer-1,TRHR agonist-1,TRPML1 ag,TRPV1 PAM,TRPV1 agonist,TRPML1 inh,others
O=C(CSc1nnc(-c2ccccc2)c(-c2ccccc2)n1)NCc1ccco1,61.5,.,.,.,.,.,TRHR enhancer-2=.;TRHR agonist-2=.
O=C(Cc1ccc(Cl)cc1)Nc1ccccc1C(=O)N1CCCC1,70,.,.,.,.,.,TRHR enhancer-2=?;TRHR agonist-2=.
N#Cc1c(N)n(CCNC(=O)c2ccccc2)c2nc3ccccc3nc12,.,.,.,.,.,.,TRHR enhancer-2=.;TRHR agonist-2=.
COc1cc(OC)cc(C(=O)NC(=S)Nc2cccnc2)c1,.,.,.,.,.,.,
Cc1cccc(OCCNS(=O)(=O)c2ccc(Cl)cc2)c1,51,.,.,.,.,.,TRHR enhancer-2=.;TRHR agonist-2=.
O=C1C(=O)C(c2cc(O)c(O)c(O)c2)Oc2cc(O)cc(O)c21 (configuration not stated),/,/,.,/,/,/,
O=C(CNC(=O)c1ccccc1)OC(CCc1ccccc1)C(=O)Nc1cc(C(F)(F)F)ccc1Cl (configuration not stated),.,.,/,/,/,/,
COc1ccc(OC(=O)COc2cc(C)ccc2C)cc1,.,.,.,.,.,.,
N#CCCn1cc(CNC2CCC(O)CC2)c2ccccc21 (configuration not stated),45.2,.,.,.,.,.,TRHR enhancer-2=?;TRHR agonist-2=.
CCCCNC(=O)c1cc(-c2cccnc2)nc2ccc(S(=O)(=O)NCCCC)cc12,.,.,.,/,/,.,
CCOCCCNC(=O)c1ccc2c(=O)n(CCc3ccccc3)c(=O)[nH]c2c1,.,.,.,/,/,.,
Cc1nn(CC(=O)Nc2ccc3c(c2)nc2n3CCN(C3CCCCC3)C2)c(=O)c2ccccc12,46,.,.,.,.,.,TRHR enhancer-2=.;TRHR agonist-2=.
NS(=O)(=O)c1ccc(C(=O)Nc2ccc(-c3nc4cccnc4s3)cc2)cc1,44.2,.,.,.,.,.,TRHR enhancer-2=.;TRHR agonist-2=.
Cc1ccc(C(=O)NCc2nnc(SCC(=O)NC(C)c3ccccc3)n2C)cc1 (configuration not stated),43.3,.,.,.,.,.,TRHR enhancer-2=.;TRHR agonist-2=.
Cc1ccc(OCc2csc(N)n2)cc1,.,.,.,.,.,.,
COc1ccc(C(=O)c2sc3nc(-c4ccccc4)ccc3c2N)cc1OC,.,44.2,.,.,.,.,TRHR enhancer-2=.;TRHR agonist-2=?
Cc1c(C(=O)NCCc2ccc(S(N)(=O)=O)cc2)sc2nc3n(c(=O)c12)CCCC3,.,.,.,/,/,.,
COc1ccc(N/N=C(\C#N)C(N)=O)cc1,45,.,.,.,.,.,TRHR enhancer-2=.;TRHR agonist-2=.
Cc1nc(C)n(CC(O)COc2ccc3cc(Br)ccc3c2)n1 (configuration not stated),44,.,.,.,.,.,TRHR enhancer-2=?;TRHR agonist-2=.
COc1ccc(C(=O)NCCc2nnc3ccc(SCC(=O)NCc4ccccc4)nn23)cc1,63.6,.,.,.,?,.,TRHR enhancer-2=.;TRHR agonist-2=.
Cc1cc2c(s1)c1cnn(Cc3c(Cl)cccc3Br)c(=O)c1n2C,.,.,/,/,/,/,
COc1cc(OC)cc(C(=O)Nc2cccnc2)c1,50,.,.,.,.,.,TRHR enhancer-2=.;TRHR agonist-2=.
O=C(c1ccc(Br)o1)N1CCN(Cc2ccc3c(c2)OCO3)CC1,.,.,.,.,.,.,
CN1CC(=O)N/C1=N\C(=O)Nc1ccc(O)cc1,54,.,.,.,.,.,TRHR enhancer-2=.;TRHR agonist-2=.
CCOC(=O)c1cc(CC)sc1NC(=O)COC(=O)c1cnccn1,.,.,.,.,.,.,
SMILES,TRHR enhancer-1,TRHR agonist-1,TRPML1 ag,TRPV1 PAM,TRPV1 agonist,TRPML1 inh,others
Cc1nn(CC(=O)Nc2ccc3c(c2)nc(CCN2CCCCC2)n3C)c(=O)c2ccccc12,.,.,.,.,.,.,
S=C(Nc1ccc(Br)cc1)N1CCCC1,41.3,.,.,.,.,.,TRHR enhancer-2=.;TRHR agonist-2=.
COc1cc(Cl)c(C)cc1NC(=O)Cc1cccs1,.,.,.,?,.,.,
CCOC(=O)C1(CC2CC2)CCN(S(=O)(=O)C[C@]23CC[C@H](CC2=O)C3(C)C)CC1,.,34,.,.,.,.,TRHR enhancer-2=.;TRHR agonist-2=?
CN(C)c1ccc(/C=N/NC(=O)Cn2nnc3ccccc32)cc1,.,.,.,.,.,.,TRHR enhancer-2=?;TRHR agonist-2=.
O=C(C[n+]1cccc2cccc(O)c21)c1ccccc1,/,/,.,/,/,/,
CCOC(=O)c1cc(CC)sc1NC(=O)COC(=O)c1ccccn1,.,36,.,.,.,.,TRHR enhancer-2=.;TRHR agonist-2=.
COc1cccc(S(=O)(=O)N2CCN(S(=O)(=O)c3ccc4c(c3)OCCO4)CC2)c1,.,.,/,/,/,/,
COc1ccccc1NS(=O)(=O)c1ccc(NC(=O)c2ccncc2)cc1,38,.,.,.,.,.,
O=[N+]([O-])c1ccc2sc(SCc3nc4ccccn4c3Br)nc2c1,41,.,/,?,.,/,TRHR enhancer-2=.;TRHR agonist-2=.
Cc1cccc(NC(=O)CCNS(=O)(=O)c2ccc(Cl)cc2)c1,.,.,.,.,.,.,
CCc1cnc2c(c1SCC(=O)NCc1ccc(F)cc1)c(=O)n(C)c(=O)n2C,.,.,.,/,/,.,
Cc1cccc(N2CCN(C(=O)NC3CCCCC3)CC2C)c1 (configuration not stated),42,.,.,.,93,.,TRHR enhancer-2=.;TRHR agonist-2=.
O=C(CNCc1ccccc1Cl)Nc1ccc(C(=O)N2CCCCC2)cc1,41.3,.,.,.,.,.,TRHR enhancer-2=.;TRHR agonist-2=.
O=C(CSc1nc2c([nH]c3ccccc32)c(=O)n1-c1ccccc1)N1CCCc2ccccc21,.,.,.,/,/,.,
COc1ccccc1NC1=C(Cl)C(=O)N(C2CCCCC2)C1=O,45.8,.,.,.,.,.,TRHR enhancer-2=.;TRHR agonist-2=.
CCN(CC)c1ccc(/C=C2\SC(N)=NC2=O)cc1,.,.,.,.,.,.,TRHR enhancer-2=.;TRHR agonist-2=?
COCCNC(=S)N/N=C/c1ccc(-c2ccc([N+](=O)[O-])cc2)o1,.,34,.,.,.,.,TRHR enhancer-2=.;TRHR agonist-2=10µM
CCOC(=O)c1noc2ncnc(Nc3ccc(C)c(F)c3)c12,.,.,.,/,/,.,
CCCCCCCCCCCCCCCC[n+]1ccc(/C=C/c2c[nH]c3ccccc23)cc1,/,/,.,/,/,/,
O=C(Nc1nnc(-c2ccccc2)o1)c1nc2ccccc2s1,.,31,?,.,.,.,
N#C/C(=C/c1ccc(N2CCOCC2)o1)C(=O)NC1CCCCC1,.,46.9,?,.,?,.,TRHR enhancer-2=?;TRHR agonist-2=20.6µM
Cc1ccc2onc(CC(=O)N3CCN(c4cccc(Cl)c4)CC3)c2c1,.,.,.,/,/,.,
